# ssDAF12 agonist = S. stercoralis DAF-12 nuclear receptor activators, primary screen, cell-based, luminescence, HEK293, GRIP1 co-expression, lit1-tk-luc. HEK293 ssDAF-12/GRIP1 lit1-tk-luc reporter; % of 3 µM dafachronic acid response. activation, % at 6.8 µM. 370,000 compounds, 1% hits. AID 652126, 2013;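 active means activation above the mean over all tested compounds plus 3 SD, cut at about 0.9% in these data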;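 further: 0% = DMSO-only wells and 100% = 3 µM delta7-dafachronic acid wells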
# hcDAF-12 act = H. contortus DAF-12 nuclear receptor activators, primary screen, cell-based, luminescence, HEK293, lit1-tk-luc reporter; activation, % at 6.8 µM; 370,000 compounds, 1.4% hits; HEK293 hcDAF-12 lit1-tk-luc reporter; 0% DMSO, 100% Δ7-dafachronic acid;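 active means activation above the mean of all tested compounds plus 3 SD, cut at about 5.5% in these data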;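 further: 100% = response to 3 µM Δ7-dafachronic acid high control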
# hgDAF-12 ag = H. glycines DAF-12 receptor agonists, primary screen, cell-based, luminescence, HEK293, GAL4 fusion, UAS-luciferase | 370,000 compounds, 1.8% hits | HEK293 GAL4-hgDAF12 UAS-luciferase reporter, agonist luminescence; normalized to butyrate control | Nuclear hormone receptor DAF-12 (Heterodera glycines), GAL4 fusion | activation, % at 6.8 µM;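 active means activation above a cutoff set at the mean of all screened compounds plus 3 SD, cut at about 10% in these data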;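 further: 0% = DMSO wells and 100% = sodium butyrate wells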
# DAX1 inh-1 = DAX1 (NR0B1) inhibitors, primary screen, cell-based, HEK293, Gal4-DAX1, luciferase luminescence | AID 504766, 2011 | HEK293 Gal4-DAX1 luciferase reporter | inhibition, % at 6.75 µM | 340,000 compounds, 0.99% hits | Nuclear receptor subfamily 0 group B member 1 (Homo sapiens), P51843;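 active means inhibition above the mean over all tested compounds plus 3 SD, cut at about 4.2% in these data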;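 further: 0% = DAX1-transfected cells with DMSO and 100% = empty-vector control cells with DMSO; inhibition shows as a rise in luminescence from relieved DAX1 repression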
# Target sequence (P51843 207-470 limits assumed): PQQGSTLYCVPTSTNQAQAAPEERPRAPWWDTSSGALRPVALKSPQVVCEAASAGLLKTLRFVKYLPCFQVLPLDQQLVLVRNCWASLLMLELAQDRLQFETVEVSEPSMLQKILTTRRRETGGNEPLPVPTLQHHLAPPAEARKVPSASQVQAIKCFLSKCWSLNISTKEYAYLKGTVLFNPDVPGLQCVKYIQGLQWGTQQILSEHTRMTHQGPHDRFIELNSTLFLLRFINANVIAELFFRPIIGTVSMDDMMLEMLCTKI
# DAX1 inh-2 = DAX1 (NR0B1) inhibitors on StAR promoter, primary screen, cell-based, luminescence, SF-1 (NR5A1), full-length DAX-1; HEK293T StAR-luciferase reporter, SF-1/DAX-1 repression relief; inhibition, % at 6.8 µM; 370,000 compounds, 1.1% hits;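 active means inhibition above the mean over all tested compounds plus 3 SD, cut at about 3.6% in these data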;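 further: 0% = DAX-1 cells with DMSO and 100% = cells lacking DAX-1 with DMSO; higher inhibition means more luminescence from relief of DAX-1 repression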
# SMARCA2 act = SMARCA2 (BRM) function activators, primary screen, cell-based, luminescence, high throughput; MG213 cells, MMTV-luciferase reporter, dexamethasone, overnight; activation, % at 9.1 µM; 370,000 compounds, 1% hits; in the data active means activation above about 7.8%;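 further: 0% = vehicle wells and 100% = reference activator wells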
# SMARCA2 act conf = SMARCA2 (BRM) function activators, confirmation, cell-based, luminescence, triplicate | shares compounds with SMARCA2 act | MG213 cells, MMTV-luciferase with dexamethasone, overnight; MG213 cells expressing E1A, Rb sequestered; DMSO wells 0%, reference activator 100% | activation, % at 9.1 µM | 3,500 compounds, 30% hits | AID 652260, 2013;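 active means activation above its plate's cutoff, the mean activation of tested wells plus 3 SD, cut at about 7.9% in these data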
# GAL4-VP16 Luc = GAL4-VP16 luciferase reporter activation, counter-screen for SMARCA2 (BRM) activator project, cell-based, pG5luc, luminescence, high throughput; shares compounds with SMARCA2 act; HEK293 GAL4-VP16 pG5luc reporter; scaled: DMSO wells 0%, SAHA wells 100%; activation, % at 9.1 µM; 3,500 compounds, 41% hits; AID 686939, 2013;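 active means activation above the solvent-only control well mean plus 3 SD, averaged across control plates, cut at about 5.2% in these data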
# LXRb hcDAF ctr = LXR agonists, Gal4 luciferase reporter, confirmation, counter-screen for hcDAF-12 agonist project, cell-based, luminescence, HEK293, H. contortus campaign; shares compounds with hcDAF-12 act; HEK293 Gal4-LXR tk-luc reporter, 24 h; normalized: DMSO 0%, positive control 100%; activation, % at 6.8 µM; 3,400 tested, under 10 active; AID 743027, 2013;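 active means mean percent activation of the reporter above a cutoff set as the average over tested compounds plus their standard deviation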
# hcDAF12 ag = H. contortus DAF-12 receptor agonists, confirmation, cell-based, luminescence, HEK293, lit1-tk-luc, triplicate. activation, % at 6.8 µM. HEK293 hcDAF-12 lit1-tk-luc reporter; % of Δ7-dafachronic acid response. AID 743032, 2013. shares compounds with hcDAF-12 act. 3,400 compounds, 61% hits;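 active means mean activation across triplicate tests above the threshold derived from the earlier primary screen, cut at about 5.5% in these data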;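 further: 0% = DMSO only wells and 100% = 3 µM Δ7-dafachronic acid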
# * hit, by the source's call; nt = no result given. This is a sample that favours compounds with a hit; in the whole collection about 4.8% have one here.
SMILES,ssDAF12 agonist,hcDAF-12 act,hgDAF-12 ag,DAX1 inh-1,DAX1 inh-2,SMARCA2 act,SMARCA2 act conf,GAL4-VP16 Luc,LXRb hcDAF ctr,hcDAF12 ag
CCCCN(C)Cc1c(O)ccc2c(=O)c(-c3ccccc3OC)coc12,-1,0,0,2,0,-1,nt,nt,nt,nt
CCOC(=O)c1ccc(/C=C2/C=C(c3ccccc3)N(c3ccc(Cl)c(C(=O)O)c3)C2=O)cc1,-1,8.4*,0,0,0,12*,-2,-1,0,-3
CN(Cc1ccccc1)C(=O)CN1C(=O)NC2(CCCc3sccc32)C1=O (stereo not given),-1,0,1,-1,0,-5,nt,nt,nt,nt
CCOc1ccccc1NC(=O)CSc1nc2ccccc2nc1N1CCCC1,1.5*,8.0*,3,0,-1,8.3*,-3,0,0,3
CC(CCc1ccccc1)NC(=O)c1ccc2nc(N3CCOCC3)sc2c1 (stereo not given),-2,-1,1,1,0,-1,nt,nt,nt,nt
N/C(=N\OC(=O)Cc1ccccc1[N+](=O)[O-])c1ccccn1,-2,0,0,0,0,-2,nt,nt,nt,nt
Cc1nnc(NC(=O)c2csc3c2CCCC3)s1,-1,-1,8,nt,0,0,nt,nt,nt,nt
O=C(NC1CCCCC1)c1cc(Cl)nc2ccccc12,-1,2,1,1,0,-5,nt,nt,nt,nt
COC(=O)c1ccc(OCC(=O)c2ccccc2)cc1,1.3*,9.0*,11*,3,2,12*,11*,8.5*,1,5
O=C(/C=C/Nc1ccc(F)cc1)c1cccs1,1.7*,11*,12*,0,4.5*,8.8*,11*,14*,2,18*
O=C(C1CCN(S(=O)(=O)c2cccc3cccnc23)CC1)N1CCN(Cc2ccccc2)CC1,-1,-1,-1,-2,-1,-1,nt,nt,nt,nt
COc1cccc(C(=O)/C=C/Nc2ccc(S(=O)(=O)Nc3onc(C)c3C)cc2)c1,0,13*,9,0,3,12*,-1,0,0,2
CCN(CC)S(=O)(=O)c1ccc(N2CCCC2)c(NC(=O)C2=NN(c3ccccc3)C(=O)CC2)c1,-1,-2,3,1,2,-2,nt,nt,nt,nt
NC(=O)c1ncn([C@@H]2O[C@H](CNCc3cccn3-c3ccncc3)[C@@H](O)[C@H]2O)n1,-1,-2,-2,1,-1,8.4*,0,-1,nt,nt
N#C/C(=C(/O)c1ccc(F)cc1)c1nc2ccccc2s1,0,7.2*,11*,2,1,8.8*,-3,8.9*,0,2
Cc1cc(N2C(=O)c3ccc(C(=O)Nc4ccc(CC(=O)O)cc4)cc3C2=O)no1,-1,0,-1,2,2,0,nt,nt,nt,nt

# Source: PubChem (The Scripps Research Institute Molecular Screening Center)
